Sampled rows, rich in hits. Any-hit rate of the full collection: about 2.3%.
Pf Dd2 inh – P. falciparum Dd2 growth inhibitors, primary screen, SYBR Green fluorescence, single dose replicates. 72 h; hits give low values. activity change, % at 10 µM. 94,000 compounds, 2.3% hits. AID 1159554, 2015; in the data active = activity change below about -80%; inconclusive = no clear call, values can overlap the other calls
C diff growth – C. difficile growth inhibitors, primary screen, HTS; Clostridium difficile clinical isolate growth, OD600, 24 h; hits give low values; growth activity, negative = inhibition, % at 16 µg/mL (by protocol); 86,000 compounds, 0.25% hits; AID 1259249, 2017;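 active = mean growth activity at or below -80% and every replicate also at or below -80%; inconclusive = mean at or below -80% but some replicate above -80%; inactive = mean growth activity above -80%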
A number is an active result; ! = a repeat was not active.

C[C@@H]1CN([C@H](C)CO)C(=O)c2cccc(NC(=O)CCCCCC(=O)Nc3ccccc3N)c2O[C@@H]1CN(C)Cc1ccccc1 was read as Pf Dd2 inh inactive and C diff growth inactive.
CC(C)NC(=O)N(C)C[C@@H]1Oc2cc(C#CCN(C)C)ccc2S(=O)(=O)N([C@@H](C)CO)C[C@H]1C was read as Pf Dd2 inh inactive and C diff growth inactive.
COc1ccc(-c2cnc3c(c2)C(=O)N([C@H](C)CO)C[C@@H](C)[C@H](CN(C)C(=O)Cc2cccnc2)O3)cc1 was read as Pf Dd2 inh inactive and C diff growth inactive.
For C[C@@H]1CN([C@@H](C)CO)C(=O)c2cc(C#C[C@@H](C)O)cnc2O[C@@H]1CN(C)CC1CCOCC1 the results were Pf Dd2 inh inactive and C diff growth inactive.
For C[C@@H]1CCCCO[C@H](CN(C)S(=O)(=O)c2ccc(Cl)cc2)[C@@H](C)CN([C@@H](C)CO)C(=O)c2cc(NC(=O)Nc3ccc4c(c3)OCO4)ccc2O1 the results were Pf Dd2 inh -83 and C diff growth inactive.
Screening Cc1noc(C)c1S(=O)(=O)N(C)C[C@@H]1Oc2ccc(NC(=O)Nc3cccc4ccccc34)cc2CC(=O)N([C@@H](C)CO)C[C@H]1C returned Pf Dd2 inh inactive and C diff growth inactive.
For C[C@@H]1CN([C@@H](C)CO)C(=O)c2cccc(NC(=O)c3nc4ccccc4s3)c2O[C@@H]1CN(C)C(=O)Nc1cccc2ccccc12 the results were Pf Dd2 inh -88.
Screening COCC(=O)N1[C@H](CO)[C@H]2c3ccccc3N(C(=O)C3CC3)C[C@H]21 returned Pf Dd2 inh inactive and C diff growth inactive.
`Cc1noc(C)c1S(=O)(=O)Nc1ccc2c(c1)CC(=O)N([C@H](C)CO)C[C@@H](C)[C@@H](CN(C)Cc1ccc3c(c1)OCO3)O2` gave Pf Dd2 inh inactive and C diff growth inactive.
Screening COCC(=O)Nc1ccc2c(c1)OC[C@@H](C)N(Cc1ccccc1F)C[C@@H](C)[C@H](OC)CN(C)C2=O returned Pf Dd2 inh inactive and C diff growth inactive.
Screening O=C(C[C@@H]1C=C[C@@H](NC(=O)c2cccc(F)c2)[C@H](CO)O1)NCc1ccc(Oc2ccccc2)cc1 returned Pf Dd2 inh inactive and C diff growth inactive.
O=C(C[C@@H]1CC[C@H](NC(=O)c2ccc3c(c2)OCO3)[C@@H](CO)O1)NC1Cc2ccccc2C1 was read as Pf Dd2 inh inactive.
O=C(Cc1ccccc1)N1CC(=O)N2[C@H](C1)[C@@H](c1ccc(-c3ccccc3)cc1)[C@@H]2CO was read as Pf Dd2 inh inactive and C diff growth inactive.
COc1ccc2c3c([nH]c2c1)[C@H](CO)N(C(=O)CN(C)C)CC31CCN(CC2CC2)CC1 was read as Pf Dd2 inh inactive and C diff growth inactive.
`COc1ccc(S(=O)(=O)N(C)C[C@@H]2OCCCC[C@H](C)Oc3ccc(NC(=O)Nc4ccc(F)cc4)cc3C(=O)N([C@@H](C)CO)C[C@H]2C)cc1` gave Pf Dd2 inh inactive and C diff growth inactive.
COCC(=O)N(C)C[C@@H]1Oc2ncc(C#Cc3ccccc3)cc2C(=O)N([C@@H](C)CO)C[C@@H]1C was read as Pf Dd2 inh inactive and C diff growth inactive.
Screening C[C@H](O)C#Cc1ccc2c(c1)O[C@H](CN(C)C(=O)C1CCC1)[C@@H](C)CN([C@@H](C)CO)S2(=O)=O returned Pf Dd2 inh inactive and C diff growth inactive.
Cc1ccc(S(=O)(=O)Nc2ccc3c(c2)CC(=O)N([C@@H](C)CO)C[C@H](C)[C@@H](CN(C)Cc2ccc(C(=O)Nc4ccccc4N)cc2)O3)cc1 was read as Pf Dd2 inh -85 and C diff growth inactive.
N#C[C@H]1[C@H](c2ccccc2-c2cccc(F)c2)[C@@H](CO)N1C(=O)C1CCCC1 was read as Pf Dd2 inh inactive and C diff growth inactive.
Screening C[C@H](CO)N1C[C@H](C)[C@H](CN(C)Cc2ccc(-c3ccccc3)cc2)Oc2c(NC(=O)Nc3ccc4c(c3)OCO4)cccc2C1=O returned Pf Dd2 inh inactive and C diff growth inactive.
`C/C=C/c1ccc([C@H]2[C@@H](CO)N(Cc3cncnc3)C23CN(C(=O)CC2CC2)C3)cc1` gave Pf Dd2 inh inactive and C diff growth inactive.
`C[C@H](CO)N1C[C@H](C)[C@H](CN(C)S(=O)(=O)c2ccc(F)cc2)OCCCC[C@H](C)Oc2ccc(NC(=O)Nc3ccc(F)cc3)cc2C1=O` gave Pf Dd2 inh inactive and C diff growth inactive.
Screening CC(C)C#Cc1ccc([C@H]2[C@@H](C#N)N(C(=O)c3cccc(F)c3)[C@@H]2CO)cc1 returned Pf Dd2 inh inactive and C diff growth inactive.
CCCN(C)C[C@@H]1Oc2cc(C#Cc3cccnc3)ccc2S(=O)(=O)N([C@@H](C)CO)C[C@@H]1C was read as Pf Dd2 inh -86 and C diff growth inactive.
`C[C@@H]1CCCCO[C@@H](CN(C)C(=O)Nc2cccc3ccccc23)[C@H](C)CN([C@@H](C)CO)C(=O)c2cc(NC(=O)Nc3ccc(C(F)(F)F)cc3)ccc2O1` gave Pf Dd2 inh inactive and C diff growth inactive.
Screening CC(=O)N1[C@H](CNC(=O)CN2CCOCC2)[C@@H](c2ccccc2)[C@@H]1CO returned Pf Dd2 inh inactive and C diff growth inactive.
COc1ccc(NC(=O)Nc2cccc3c2O[C@H](CN(C)Cc2ccc(C(=O)Nc4ccccc4N)cc2)[C@H](C)CN([C@H](C)CO)C3=O)cc1 was read as Pf Dd2 inh -93 and C diff growth inactive.
For COCC(=O)Nc1ccc2c(c1)C(=O)N(C)C[C@@H](OC)[C@@H](C)CN[C@@H](C)CO2 the results were Pf Dd2 inh inactive and C diff growth inactive.
`C[C@@H]1CN([C@H](C)CO)S(=O)(=O)c2ccc(/C=C/c3ccccc3)cc2O[C@H]1CN(C)C(=O)Nc1cc(F)ccc1F` gave Pf Dd2 inh -84 and C diff growth inactive.
`Cc1ccc(S(=O)(=O)N(C)C[C@H]2OCCCC[C@@H](C)Oc3ccc(NC(=O)CCCCCC(=O)Nc4ccccc4N)cc3C(=O)N([C@H](C)CO)C[C@@H]2C)cc1` gave Pf Dd2 inh -86.9 and C diff growth inactive.
For Cc1noc(C)c1NC(=O)N[C@@H]1CC[C@@H](CC(=O)NCc2ccc(Cl)c(Cl)c2)O[C@@H]1CO the results were Pf Dd2 inh inactive.
Screening C[C@@H]1CN([C@H](C)CO)C(=O)c2c(c3ccccc3n2C)-c2ccccc2CO[C@@H]1CN(C)Cc1cccc(O)c1 returned Pf Dd2 inh -88 and C diff growth inactive.
C[C@@H]1CN([C@@H](C)CO)C(=O)Cc2cc(NC(=O)c3ccncc3)ccc2O[C@H]1CN(C)Cc1ccc2c(c1)OCO2 was read as Pf Dd2 inh inactive and C diff growth inactive.
COc1cc(CN2[C@@H]3CNC[C@H]2C3c2ccc(/C=C/c3ccccc3)cc2)cc(OC)c1 (stereo partly drawn) was read as Pf Dd2 inh inactive and C diff growth -93!.
C[C@@H](NC(=O)C[C@H]1CC[C@@H](NC(=O)Cc2ccccn2)[C@H](CO)O1)c1ccccc1 was read as Pf Dd2 inh inactive.
Screening COc1ccc(S(=O)(=O)N(C)C[C@H]2OCCCC[C@H](C)Oc3ccc(NC(=O)Nc4cccc5ccccc45)cc3C(=O)N([C@H](C)CO)C[C@@H]2C)cc1 returned Pf Dd2 inh inactive and C diff growth inactive.

From PubChem BioAssay
